BLM inh: qHTS Assay for Inhibitors of Bloom's syndrome helicase (BLM) | RecQ-like DNA helicase BLM (Homo sapiens), P54132 | recombinant BLM DNA unwinding, fluorescence dequenching | Potency, µM (series often up to 56.1 µM), for inactives: top-dose activity change, negative = inhibition, actives largely listed as inhibitors | 0.2% of 350,000 active;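 further: plate controls were vehicle for no effect and no enzyme for full effect; nearly all actives have a fitted effect of over 35% in size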
APEX1 inh: qHTS Assay for Inhibitors of the Human Apurinic/apyrimidinic Endonuclease 1 (APE1). DNA repair nuclease/redox regulator APEX1 (Homo sapiens), P27695. recombinant APE1, TAMRA/BHQ-2 abasic DNA cleavage fluorescence. Potency, µM (titrated, usually from 65.8 µM), without a hit: top-dose activity change, negative = inhibition, actives largely listed as inhibitors. 0.35% of 350,000 active. AID 2517, 2012;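 further: plate controls were vehicle for no effect and reference inhibitor for full effect; nearly all actives have a fitted effect of over 55% in size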
Target sequence (P27695 whole entry, looked up): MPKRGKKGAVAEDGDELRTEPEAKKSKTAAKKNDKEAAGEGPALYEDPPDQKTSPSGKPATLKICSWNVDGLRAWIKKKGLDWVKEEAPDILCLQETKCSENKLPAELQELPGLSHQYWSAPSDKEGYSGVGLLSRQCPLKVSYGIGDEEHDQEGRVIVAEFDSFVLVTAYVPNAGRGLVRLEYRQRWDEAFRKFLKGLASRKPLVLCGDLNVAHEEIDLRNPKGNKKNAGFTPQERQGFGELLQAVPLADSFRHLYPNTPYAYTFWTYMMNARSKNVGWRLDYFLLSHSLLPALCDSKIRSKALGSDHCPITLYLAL
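Incision of a quenched TAMRA/BHQ-2 THF abasic-site duplex (50 nM) by 0.75 nM APE1, after 15 min compound preincubation, measured as fluorescence increase over three 60 s reads. Values normalized to buffer, DMSO and NSC13755 control wells.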
GoLoco inh red: qHTS Assay for Inhibitors of RGS12 GoLoco Motif Activity (Red Fluorophore) | Guanine nucleotide-binding protein G(i) subunit alpha-1 (Homo sapiens), P63096 | Gai1:RGS12 GoLoco peptide FP, rhodamine, 10 min | Potency, µM (doses to about 61.6 µM), inactives show at the top dose activity, negative = inhibition, actives largely listed as inhibitors | 0.44% of 230,000 active; active means well fitted inhibition curve with a large enough effect, not every such curve was filed as active; inactive means no such curve, though single readings can be large or run the other way; further: nearly all actives have a fitted effect of over 30% in size
RECQ1 helicase: qHTS Assay for Inhibitors of RecQ-Like Dna Helicase 1 (RECQ1); ATP-dependent DNA helicase Q1 (Homo sapiens), P46063; RECQ1 DNA unwinding, red fluorescence kinetic read; Potency, µM (titrated, usually from 57.3 µM), for the others: top-dose activity, negative = inhibition, usual class: inhibitors; 0.54% of 240,000 active; AID 2549, 2010;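 further: plate controls were vehicle for no effect and no enzyme for full effect; nearly all actives have a fitted effect of over 30% in size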
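RECQ1T1 50 nM; forked duplex (20 bp + 30-nt ss tails) 200 nM, ATP 2 mM final; pH 8.0, 2 mM MgCl2, 2.5 ug/ml poly(dI-dC); 15 min compound preincubation; discontinuous kinetic read over 2 h at RT.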
TRb-SRC2 inh: qHTS for Inhibitors of the Interaction of Thyroid Hormone Receptor and Steroid Receptor Coregulator 2. Thyroid hormone receptor beta (Homo sapiens), P10828. TRbeta-SRC2 peptide binding, fluorescence polarization; receptor liganded with 1 µM T3. Potency, µM (series often up to 106 µM), for inactives: at the highest dose activity change, negative = inhibition, usual class: inhibitors. 0.065% of 280,000 active;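 further: plate controls were bound peptide for no effect and peptide without receptor for full effect; nearly all actives have a fitted effect of over 50% in size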
Target sequence (P10828 whole entry, looked up): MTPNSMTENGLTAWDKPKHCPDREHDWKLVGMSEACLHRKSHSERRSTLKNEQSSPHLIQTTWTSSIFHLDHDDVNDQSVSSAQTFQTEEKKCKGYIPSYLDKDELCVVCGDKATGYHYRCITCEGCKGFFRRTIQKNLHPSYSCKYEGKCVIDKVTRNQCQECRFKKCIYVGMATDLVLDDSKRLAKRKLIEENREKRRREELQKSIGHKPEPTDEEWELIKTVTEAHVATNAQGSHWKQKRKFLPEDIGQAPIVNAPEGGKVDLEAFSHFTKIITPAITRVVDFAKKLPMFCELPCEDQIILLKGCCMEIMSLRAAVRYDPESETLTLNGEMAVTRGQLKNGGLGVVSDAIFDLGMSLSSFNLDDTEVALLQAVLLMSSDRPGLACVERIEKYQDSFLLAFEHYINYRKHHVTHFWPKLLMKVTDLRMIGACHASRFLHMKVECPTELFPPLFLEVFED
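Fluorescence polarization of 20 nM Texas Red SRC2 peptide (20-aa NR interaction domain) bound to 0.6 uM human TRb ligand-binding domain, with 1 uM T3, after 5 hr at ambient temperature; inhibition seen as decreased polarization.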
TexasRed fluor: Total Fluorescence Counterscreen for Inhibitors of the Interaction of Thyroid Hormone Receptor and Steroid Receptor Coregulator 2 | TRb/SRC2 Texas Red total fluorescence interference | 0.29% of 280,000 active | Potency, µM (series often up to 106 µM), without a hit: at the top dose fluorescence change, negative = quenching; active means well fitted curve in either direction with a large enough effect; inconclusive means small, poorly fitted or top-dose-only effect
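Human TRb ligand-binding domain at 0.6 uM with 20 nM Texas Red SRC2 peptide in Tris buffer containing 1 uM T3 and 5% DMSO, incubated with compound 5 h at ambient temperature. Total fluorescence (555/632 nm) calculated as parallel + 2 × perpendicular.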
An asterisk follows results filed as active; i = inactive; ? = inconclusive; . = no result shown; ! = not active in a repeat; [ ] = remark or other dose. Sampled rows, rich in hits. Any-hit rate of the full collection: about 0.9%. Unless noted, the call rests on the fitted dose curve; in most records, active means well fitted curve in the direction sought with a large enough effect; inconclusive means small, poorly fitted or top-dose-only effect, or another doubt; inactive means no such curve, though single readings can be large; an effect the other way counts as inactive or inconclusive. Unless noted, on the % scale 0 is the no-effect control and ±100 the full control effect; potency means the concentration at half of the fitted maximal effect.

SMILES | BLM inh | APEX1 inh | GoLoco inh red | RECQ1 helicase | TRb-SRC2 inh | TexasRed fluor
COc1ccc(/C=C2\SC(=O)NC2=S)cc1OC | -18% | ? | 38% | 32µM* | -3% | -6%
Cc1nc(NC(=O)/C=C/c2ccco2)sc1C | -23% | -10% | -8% | -3% | -2% | 2%
C=C1C=C(C(F)F)n2ncc(C(=O)NCCc3ccccc3Cl)c2N1 | . | 23% | . | . | . | .
O=C1CN(C(=O)CSc2nc(-c3ccccc3)cs2)c2ccccc2N1 | 1% | -1% | 12% | i | 1% | 1%
O=C(O)c1ccc(N/N=C/C=C/c2ccc([N+](=O)[O-])o2)cc1 | -23% | 11µM* | . | . | . | .
CC1=CC2C(C)(C)CC(=O)C[C@]2(C)CC1COc1ccc2c(c1)CC(=O)C=C2 (stereo partly specified) | -13% | 4% | 51% | -12% | 5% | -1%
Cc1cc(O)c2c(c1)C(=O)c1cccc(O)c1C2=O | -7% | 32µM*! | 4% | 7.1µM*! | -9% | 0%
Oc1c(Br)cc(/C=N/n2c(-c3ccccc3)n[nH]c2=S)c(Br)c1O | 0.79µM* | 0.42µM* | . | . | . | .
CO[Si](CCCNCCN)(OC)OC | . | . | . | . | -2%[201 µM] | 0%[201 µM]
CC1(C)OC[C@@H]2O[C@@]3(C(=O)O)OC(C)(C)O[C@H]3[C@@H]2O1 | . | . | . | . | 2%[201 µM] | 5%[201 µM]
CC(=O)OC[C@]12CC[C@H]3[C@@](C)(CC[C@H]4C(C)(C)CCC[C@]34C)[C@@H]1C[C@H](C1=CC(=O)O[C@@H]1OC(C)=O)O2 | . | 13µM* | . | . | . | .
Cc1c(C(=O)Nc2ccccc2)sc2nc(-c3cc4ccccc4oc3=O)[nH]c(=O)c12 | 0% | . | . | . | -2% | 282µM*[quencher]
Nc1ccc(N)c(Cl)c1 | . | ? | -8% | 22µM* | ? | -20%
COc1ccc(N(C)C(=O)c2cc(S(=O)(=O)N3CCc4ccccc43)cn2C)c(OC)c1 | -16% | . | . | . | -20% | 0.016µM*[quencher]
O=c1c(-c2cc(-c3ccc(Cl)cc3)nc3c2COc2ccccc2-3)coc2ccccc12 | -3% | . | . | . | 1% | -3%
O=C(CCN1C(=O)c2ccccc2Sc2ncccc21)Nc1ccc(F)cc1F | -7% | . | . | . | 5% | -2%
CCCN1C(=O)C2(c3ccccc31)c1c(oc3ccccc3c1=O)C(=O)N2CCO (stereo unspecified) | 1% | . | . | . | -12%[53 µM] | 32µM*[quencher]
O=C(NCc1ccccc1)c1nc(-c2ccc(Cl)cc2)n2c1CCCCC2 | -11% | . | . | . | -4% | 20µM*[quencher]
COc1ccc2oc(=O)c(-c3nnc(-c4ccc(C)cc4)o3)cc2c1 | -5% | . | . | . | -17%[53 µM] | 20µM*[quencher]
O=C(NCC1CCCO1)c1coc2nc3ccccc3nc12 (stereo unspecified) | 1% | 9% | 76% | i | -17% | -2%
CNC1=C(Cl)C(=O)c2ccncc2C1=O | 18µM* | ? | -9% | -5% | 4% | -8%
CCOc1ccc(NC(=O)c2c(NCc3cccs3)sc3c2CCC(C)C3)cc1 (stereo unspecified) | -7% | . | . | . | -21% | 355µM*[quencher]
O=C(CSc1nnnn1-c1ccccc1)Nc1ccc(N2CCOCC2)c(Cl)c1 | 3% | -2% | 7.1µM* | 0% | -3% | -1%
CCOC(=O)c1c(NC(=O)Cc2coc3cc(C)ccc23)sc2c1CCCC2 | -2% | . | . | . | ? | 0.1µM*[quencher]
Cc1cccc2cc(C3CC(c4ccco4)=NN3S(=O)(=O)c3ccccc3)c(Cl)nc12 (stereo unspecified) | -6% | ? | 17% | 28µM* | 2% | -2%
SMILES | BLM inh | APEX1 inh | GoLoco inh red | RECQ1 helicase | TRb-SRC2 inh | TexasRed fluor
CC1=C(CCC(=O)O)c2cc3nc(cc4[nH]c(cc5[nH]c(cc1n2)c(C)c5C(C)O)c(C)c4C(C)O)C(C)=C3CCC(=O)O (stereo unspecified) | -8% | ? | 13µM* | -24% | 35µM* | 45µM*[fluorescent]
Cc1ccccc1NC(=O)C(Cc1ccccc1)N1Cc2ccccc2C1=O (stereo unspecified) | -1% | . | . | . | -10% | -1%
CCN(CCO)c1ncnc2c1sc1nc(C(C)C)c3c(c12)CC(C)(C)OC3 | -1% | 3% | -7% | -10% | -2% | -7%
CCCOc1ccc(N2C(=O)CC(N(CCc3ccc(OC)c(OC)c3)C(=S)Nc3ccccc3)C2=O)cc1 (stereo unspecified) | -3% | 7% | 2% | -8% | ? | 0.5µM*[quencher]
COc1ccc(C2=C(C)C(=O)N(Cc3ccc(C(=O)NCc4cccc(C)c4)cc3)S2(=O)=O)cc1 | -2% | . | . | . | -24% | 158µM*[quencher]
CCCCCCCCCn1ccc(=N)cc1 | -5% | 4% | 2% | -7% | 0% | 0%
Cc1ccc(-c2c(C)n3c4c(=O)n(C)c(=O)n(C)c4nc3n2-c2cccc(O)c2)cc1 | -6% | . | . | . | -6% | 11µM*[quencher]
CC(Sc1nnc(COc2ccccc2)n1Cc1ccccc1)C(=O)O (stereo unspecified) | -3% | 19% | 16% | -7% | -4% | 0%
O=S(=O)(c1ccccc1)N1CCC[C@@]2(CCN(C(c3ccccc3)c3ccccc3)C2)C1 | -7% | 5% | 12% | -7% | . | .
CC(OC(=O)c1ccccn1)C(=O)Nc1ccc2c(c1)OCCO2 (stereo unspecified) | . | 28% | . | . | . | .
COc1ccc(-c2no[n+]([O-])c2C#N)cc1 | . | 1% | . | . | . | .
CCCC(=O)N(C1CC(C)C(C#N)(C#N)C1(C#N)C#N)N(C)C (stereo unspecified) | 12% | 5% | 11µM* | -1% | 10% | 1%
Cc1cc(Nc2ccc(C)c(C)c2)n2cnnc2n1 | 3% | . | . | . | 0% | -1%
O=C(O)CCC(=O)N1CCc2cc(S(=O)(=O)N3CCC(Cc4ccccc4)CC3)ccc21 | -16% | -1% | 15% | -4% | -19% | 2%
CCOc1cc(/C=C2\SC(=S)N(Nc3ccccc3)C2=O)ccc1O | -22% | ? | 318% | 25µM* | ? | 28%
Cc1ccc(CNC(=O)c2cc(=O)c3cc(C)cc(C)c3o2)cc1 | -3% | . | . | . | -14% | 4µM*[quencher]
N#Cc1nc(NCC2CC2)nc(Nc2ccccc2)n1 | -7% | -2% | . | -6% | . | .
CCCCCCNC(=O)N[C@@H](C(=O)NCCC[C@H]1CN2C(=NC[C@@H]2Cc2ccccc2)N1CCc1cccc(OC)c1)C(C)C | 4% | 1% | 14µM* | i | 0% | 0%
COc1ccc(NC(=O)CSc2cc(-c3ccccc3)nc(C)n2)cc1 | -3% | . | . | . | -26% | 8.9µM*[quencher]

Compound activity (PubChem BioAssay)
